Screening data as filed in PubChem BioAssay.
BoNT-A LC inh2: inhibitors of Botulinum neurotoxin A light chain protease | multiplex microsphere protease substrate cleavage, flow cytometry | inhibition, % at 10 µM | hit rate 0.17% among 360,000 | AID 588499; note: plate controls were buffer without enzyme for full effect and enzyme alone for no effect
MazF activator: activators of E. coli MazEF toxin-antitoxin RNase; FAM/BHQ RNA-DNA oligo cleavage fluorescence, 5 h; activation, % at 20 µM; hit rate 0.32% among 350,000; AID 504720; in the data active = activation above about 50%
Target sequence (P0AE70 whole entry, looked up): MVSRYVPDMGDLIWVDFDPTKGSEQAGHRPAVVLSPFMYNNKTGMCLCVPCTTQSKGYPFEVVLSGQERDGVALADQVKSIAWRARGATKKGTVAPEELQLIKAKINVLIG
Bead autofluor: flagged as autofluorescent in microsphere protease counterscreen | compound autofluorescence counterscreen, microsphere flow cytometry; active compounds read high | fluorescence intensity (test concentration not listed) | hit rate 3.1% among 360,000 | AID 624483; in the data active = fluorescence intensity above about 16000; inconclusive = no clear call, values can overlap the other calls
BoNT-F LC inh: blocks Botulinum neurotoxin F light chain protease; inhibition, % at 10 µM; Multiplex microsphere protease cleavage assay, flow cytometry; hit rate 0.22% among 360,000; in the data active = inhibition above about 35%, passing the limit was not always enough; inconclusive = no clear call, values can overlap the other calls; note: plate controls were buffer without enzyme for full effect and enzyme alone for no effect
Anthrax LF inh2: anthrax lethal factor protease inhibition | inhibition, % at 10 µM | hit rate 0.12% among 360,000 | P15917 | multiplex microsphere protease cleavage assay, LF; note: plate controls were buffer without enzyme for full effect and enzyme alone for no effect
* = called active by the depositor. This is a sample that favours compounds with a hit; in the whole collection about 3.7% have one here. Cut-off read from the data, not from the text of the source, unless noted: active = inhibition above about 30%; inconclusive = no clear call, values can overlap the other calls; inactive = below that.

O=C(Nc1ccccc1)c1ccc(N2CCN(c3ccccc3)CC2)c(S(=O)(=O)N2CCOCC2)c1 was read as BoNT-A LC inh2 16, MazF activator 9, Bead autofluor 13379, BoNT-F LC inh 30 and Anthrax LF inh2 -36.
`O=C(CCl)N1c2ccccc2Oc2ccc3ccccc3c21` gave BoNT-A LC inh2 31*, MazF activator -301, Bead autofluor 3811, BoNT-F LC inh 11 and Anthrax LF inh2 35*.
For CC1(C(=O)NS(=O)(=O)c2ccc3c(c2)CCO3)CCN1C(=O)COc1ccc(Cl)cc1 (stereo not drawn) the results were BoNT-A LC inh2 0, Bead autofluor 3520, BoNT-F LC inh 3 and Anthrax LF inh2 -2.
For Nc1nc(=O)n(C2CCCO2)cc1Br (stereo not drawn) the results were BoNT-A LC inh2 0, MazF activator -8, Bead autofluor 4230, BoNT-F LC inh 2 and Anthrax LF inh2 -3.
For O=C(CCN1CCN(CCO)CC1)Nc1ccc(OCc2ccccc2)cc1 the results were BoNT-A LC inh2 2, MazF activator 1, Bead autofluor 19226*, BoNT-F LC inh 2 and Anthrax LF inh2 3.
Screening Cc1sc(NC(=O)C2CC(=O)N(Cc3ccco3)C2)nc1-c1ccccc1 (stereo not drawn) returned BoNT-A LC inh2 0, MazF activator -9, Bead autofluor 2759, BoNT-F LC inh -2 and Anthrax LF inh2 -2.
Screening Cc1ccccc1OCCN1C(=O)NC2(CCc3ccccc32)C1=O (stereo not drawn) returned BoNT-A LC inh2 1, MazF activator -9, Bead autofluor 20031*, BoNT-F LC inh 1 and Anthrax LF inh2 0.
For O=C(c1ccco1)N1CCN(c2ncnc3c2nnn3Cc2ccccc2Cl)CC1 the results were BoNT-A LC inh2 -1, MazF activator 10, Bead autofluor 3118, BoNT-F LC inh 10 and Anthrax LF inh2 -4.
`C[C@@H](NS(=O)(=O)c1cc(Cl)ccc1F)[C@H](O)c1ccccc1` gave BoNT-A LC inh2 0, MazF activator 6, Bead autofluor 3001, BoNT-F LC inh -1 and Anthrax LF inh2 -1.
CC(C)n1cc(/C=C2\NC(=O)N(c3cccc(Cl)c3)C2=O)c2ccccc21 was read as BoNT-A LC inh2 inconclusive, MazF activator 4, Bead autofluor 19627*, BoNT-F LC inh -1 and Anthrax LF inh2 -3.
For COc1cccc(S(=O)(=O)N(C)C[C@H]2Oc3ncc(Br)cc3C(=O)N([C@@H](C)CO)C[C@@H]2C)c1 the results were BoNT-A LC inh2 0, MazF activator -5, Bead autofluor 3315, BoNT-F LC inh 2 and Anthrax LF inh2 -4.
Screening O=C(c1ccccc1C(F)(F)F)N1CCN(S(=O)(=O)c2ccccc2)CC1 returned BoNT-A LC inh2 1, MazF activator 4, Bead autofluor 19835*, BoNT-F LC inh 1 and Anthrax LF inh2 2.
CCN(C(=O)Cc1c(C(=O)O)[nH]c2ccccc12)c1cc(OC)ccc1OC was read as BoNT-A LC inh2 0, MazF activator 0, Bead autofluor 20129*, BoNT-F LC inh -1 and Anthrax LF inh2 -4.
`CC1CN/C(=C\C(=O)c2ccccc2)C(=O)N1` (stereo not drawn) gave BoNT-A LC inh2 -1, MazF activator 2, Bead autofluor 3001, BoNT-F LC inh 7 and Anthrax LF inh2 -3.
Screening Cc1ccccc1N1CCN(c2ncnc3scc(-c4cccs4)c23)CC1 returned BoNT-A LC inh2 2, MazF activator 7, Bead autofluor 21408*, BoNT-F LC inh 0 and Anthrax LF inh2 -10.
For COc1cc(OC)c(C(=O)OCC(=O)NCC2CCCCC2)cc1OC the results were MazF activator 7.
`C/C(=N\O)c1ccc2c3ccccc3n(C)c2c1` gave BoNT-A LC inh2 inconclusive, MazF activator -3, Bead autofluor 21762*, BoNT-F LC inh -8 and Anthrax LF inh2 -4.
Cc1cccc(NC(=S)NCc2ccc3c(c2)cc(C)n3C)c1C was read as BoNT-A LC inh2 47*, MazF activator 12, Bead autofluor 2076, BoNT-F LC inh -125 and Anthrax LF inh2 -74.
CC(C)NC(=O)C1Cc2c(-c3ccc(Cl)cc3)ccnc2O1 (stereo not drawn) was read as BoNT-A LC inh2 0, Bead autofluor 2834, BoNT-F LC inh -5 and Anthrax LF inh2 3.
CN(C)/C=C1\C(=O)N(c2ccc(Oc3ccccc3)cc2)CS1=O (stereo not drawn) was read as BoNT-A LC inh2 1, MazF activator 7, Bead autofluor 22670*, BoNT-F LC inh 1 and Anthrax LF inh2 -1.
Screening CC1CN(C(=O)CN2C(=O)NC3(CCCCCC3)C2=O)CC(C)O1 (stereo not drawn) returned BoNT-A LC inh2 -2, MazF activator -8, Bead autofluor 24732*, BoNT-F LC inh -4 and Anthrax LF inh2 -3.
For COc1ccc(C(=O)N2CCC(C(=O)c3ccc(F)cc3)CC2)cc1 the results were BoNT-A LC inh2 1, MazF activator 15, Bead autofluor 9120, BoNT-F LC inh 4 and Anthrax LF inh2 -2.
C=CCn1c(O)c(C(CC)=NCc2cccnc2)c(=O)[nH]c1=O was read as MazF activator 6.
For COc1cccc(C(O)c2nc(-c3ccc(N(C)C)cc3)cs2)c1 (stereo not drawn) the results were BoNT-A LC inh2 0, Bead autofluor 2949, BoNT-F LC inh 7 and Anthrax LF inh2 4.
`CCC1(c2ccc(F)cc2)NC(=O)N(CC(=O)N2CC(=O)Nc3ccccc32)C1=O` (stereo not drawn) gave BoNT-A LC inh2 2, MazF activator -9, Bead autofluor 5072, BoNT-F LC inh 7 and Anthrax LF inh2 0.
For COc1ccc(NC(=O)Cn2nnc(-c3ccccc3F)n2)cc1Cl the results were BoNT-A LC inh2 1, MazF activator -5, Bead autofluor 3048, BoNT-F LC inh 6 and Anthrax LF inh2 -1.
For CCN1CCN(C(=S)c2ccc(OCC(=O)NCc3ccccc3)cc2)CC1 the results were BoNT-A LC inh2 0, MazF activator 5, Bead autofluor 4657, BoNT-F LC inh -5 and Anthrax LF inh2 -4.
`CCOc1ccc(NS(=O)(=O)c2cc(OC)ccc2OC)cc1` gave BoNT-A LC inh2 1, MazF activator 1, Bead autofluor 6674, BoNT-F LC inh -6 and Anthrax LF inh2 0.
Screening COc1cccc2cc(-c3nnc(SCC(=O)Nc4cc(C(F)(F)F)ccc4Cl)n3N)oc12 returned BoNT-A LC inh2 -2, MazF activator 9, Bead autofluor 23578*, BoNT-F LC inh -3 and Anthrax LF inh2 3.
CC(C)NC(=O)c1noc2cc([N+](=O)[O-])ccc12 was read as BoNT-A LC inh2 0, MazF activator 0, Bead autofluor 9065, BoNT-F LC inh -1 and Anthrax LF inh2 1.
`Cc1cc(C(=O)CSc2n[nH]c(N)n2)c(C)n1-c1ccc(F)cc1` gave BoNT-A LC inh2 inconclusive, MazF activator -4, Bead autofluor 22336*, BoNT-F LC inh -3 and Anthrax LF inh2 -3.
For CCCCOC(=O)n1c(SCC(=O)N(CC)CC)nc2ccccc21 the results were BoNT-A LC inh2 -5, MazF activator 0, Bead autofluor 24831*, BoNT-F LC inh -7 and Anthrax LF inh2 -12.
For CCN1C(=O)C(CC(=O)Nc2ccc(OC)cc2)N(Cc2cccs2)C1=S (stereo not drawn) the results were BoNT-A LC inh2 inconclusive, MazF activator 7, Bead autofluor 16912*, BoNT-F LC inh -4 and Anthrax LF inh2 -2.
`CCOC(=O)c1cccc(C2=CC(=O)C[C@H](c3ccc(Cl)cc3)C2)c1` gave BoNT-A LC inh2 0, MazF activator 1, Bead autofluor 3914, BoNT-F LC inh -8 and Anthrax LF inh2 -3.
